40 compounds from PubChem BioAssay (NCI) can be followed below.

Structures are written as SMILES. About 79,000 compounds went through this panel and 15% of them were active in at least one assay; those are over-represented in the sample as a whole. A number with no mark means an inactive call. The source made the active and inactive calls. No stated cut-off is given here; in the data, active means growth inhibition above about 70%; inactive means the rest.

The nature of the first test: NCI Yeast Anticancer Drug Screen. Data for the cln2 rad14 strain (AID 165).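 Further: 0% = growth equal to vehicle treated cultures.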 Particulars: S. cerevisiae cln2 rad14 strain, at 5.0 µM (retest, dose inferred, filed as 0.5), active compounds read high. The procedure, abridged:
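Growth of compound-exposed yeast (cln2 rad14 genotype) measured and expressed as inhibition relative to vehicle.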
In the case of `Cc1cc(Cc2ccc(Cl)cc2)ccc1O`, the growth inhibition was -13%.
As to `CNCCN[C@@H]1c2cc3c(cc2[C@@H](c2cc(OC)c(O)c(OC)c2)[C@H]2C(=O)OC[C@@H]21)OCO3`, the growth inhibition was 3%.
Regarding `Cc1cc(NC(=S)SC(C)C)ccc1Br`, the growth inhibition was -19%.
Take `CC1CC2(C)ON=C(c3ccccc3)N2c2ccccc2S1` (stereo not drawn): the growth inhibition is -6%.
On to `O=C(Cc1ccccc1)OC(C(=O)c1ccccc1)c1ccccc1` (stereo not drawn), for which the growth inhibition is 2%.
For `Nc1ccc2ccccc2c1N=Nc1ccccc1`, the growth inhibition is -8%.
For `Clc1ccc(C(c2ccc(Cl)cc2)c2cncnc2)cc1`, the growth inhibition is 10%.
For the compound `OC(C(=Nc1ccccc1)c1ccccc1)c1ccccc1` (stereo not drawn), the growth inhibition was -3%.

Staying with this test, now noted: S. cerevisiae cln2 rad14 strain, at 50.0 µM (retest, dose inferred, filed as 5.0), active compounds read high.
For `COc1ccc(N=N/N=c2\sc3cc(Cl)ccc3n2C)cc1`, the growth inhibition is 56%.
Consider `O=c1ccc2nc3ccccc3ccc-2c1`, for which the growth inhibition was -58%.
With `CC(=O)Nc1ccc(O)c(=O)cc1`, the growth inhibition is 93% (active).
On the same count and under the same terms, under `CC(=O)Oc1c([N+](=O)[O-])cc(-c2ccccc2)cc1[N+](=O)[O-]` stands 99% (active).
With `Cc1cc(O)c(C)c(C)c1N=Nc1ccccc1`, the growth inhibition is -81%.
For `CCCCCCCC/C=C\CCCCCCCC(=O)O` (tested in a mixture with another compound), the growth inhibition was 96% (active).
The same measure, in the same setting: the value for `O=S(=O)(Nc1ccc(Cl)cc1)c1ccccc1` was 81% (active); that for `COC(=O)[C@@]12OC[C@]34[C@H]([C@@H](O)[C@@H]1O)[C@@]1(C)CC(=O)C(O)=C(C)[C@@H]1C[C@H]3OC(=O)[C@H](OC(=O)C(Cc1ccccc1)NC(=O)OC(C)(C)C)[C@@H]24` (stereo partly drawn) was 78% (active); that for `CSC(=S)n1nc(-c2cccs2)c(N=Nc2ccc(Cl)cc2)c1C(F)(F)F` was 49%.
Same read-out and setting: under `CCN1C2=NCCN2S(=O)(=O)c2ccccc21` stands 10%; under `CCCc1cc(-c2ccc(O)c(CCC)c2)ccc1O`, 99% (active).
As to `O=[N+]([O-])c1ccc(-c2cccc(Cl)c2)c([N+](=O)[O-])c1`, the growth inhibition was 98% (active).
In the case of `COC(=O)Oc1nn(C(=O)OC)c(=O)c2ccccc12`, the growth inhibition was 66%.
On to `Cc1n(CC(C)C)c2c([n+]1CC(=O)c1ccc([N+](=O)[O-])cc1)C(=O)c1ccccc1C2=O`, for which the growth inhibition is 98% (active).
Regarding `O=C(c1ccccc1)C1C(c2ccccc2)OP(c2ccccc2)(c2ccccc2)(c2ccccc2)C1c1ccccc1` (stereo not drawn), the growth inhibition was 99% (active).
Same read-out and setting: under `Cc1nc2c(cnn2-c2ccccc2)c(=O)o1` stands -45%; under `CCOC(=O)C(=O)Nc1nc2c(s1)C(=O)c1ccccc1C2=O`, 89% (active).
For the compound `O=C(CCl)OCC(=O)c1ccc(-c2ccccc2)cc1`, the growth inhibition is 95% (active).
With `ICCCCCCCCCC[n+]1ccc2ccccc2c1`, the growth inhibition is 99% (active).
Consider `CCC(C)OC(=O)Nc1cccc(Cl)c1` (stereo not drawn), for which the growth inhibition is -16%.
On the same count and under the same terms, the value for `COc1ccccc1CN1CCCN(Cc2ccccc2OC)C1c1ccccc1F` was -1%; that for `ON=C(CC(O)(C(F)(F)Cl)C(F)(F)Cl)CC(O)(C(F)(F)Cl)C(F)(F)Cl` was 99% (active).
Same read-out and setting: the value for `COC(=O)Cn1/c(=N\N=C(/C)c2ccc(C)cc2)sc2ccccc21` was 16%; that for `CCN(CC)CCOc1ccc(NC(=S)Nc2ccc(OCC(C)C)cc2)cc1` was 53%.
With `CCCCCCCCCCNC(=O)CBr`, the growth inhibition is 100% (active).
Still for that read-out and setting: under `CN(C)c1ccc(N=Nc2ccc(/C=C3\CCOC3=O)cc2)cc1` stands 4%; under `CCc1cccc(CC)c1NC(=O)C1=C(C)NC(C)=C(C(=O)Nc2c(CC)cccc2CC)C1c1ccc2c(c1)OCO2`, 26%.
Consider `Nc1cc2[nH]c(=O)c3cc(Cl)ccc3c2cc1Cl`, for which the growth inhibition was 58%.
`COc1ccc(OC(C)=O)c2c1CCC=CC2=O`: the growth inhibition is 80% (active).
Regarding `COc1ccc(-c2n[nH]c(C(F)(F)F)c2N=NN(C)C)cc1OC`, the growth inhibition was 99% (active).
For the compound `CCC(=NCCCCCCN=C(CC)c1cc(C)cc([N+](=O)[O-])c1O)c1cc(C)cc([N+](=O)[O-])c1O.[Fe]`, the growth inhibition is 49%.
Still for that read-out and setting: under `COc1ccc(CN2CCCN(Cc3ccc(OC)cc3)C2Cc2cc(Cl)ccc2OC)cc1` stands 19%.
On to `Cc1cc(Cc2ccc(Cl)cc2)ccc1O`, for which the growth inhibition is 99% (active).
For the compound `CNCCN[C@@H]1c2cc3c(cc2[C@@H](c2cc(OC)c(O)c(OC)c2)[C@H]2C(=O)OC[C@@H]21)OCO3`, the growth inhibition was 42%.
For the compound `Cc1cc(NC(=S)SC(C)C)ccc1Br`, the growth inhibition was 99% (active).
The same measure, in the same setting: under `CC1CC2(C)ON=C(c3ccccc3)N2c2ccccc2S1` (stereo not drawn) stands 97% (active); under `O=C(Cc1ccccc1)OC(C(=O)c1ccccc1)c1ccccc1` (stereo not drawn), 90% (active); under `Nc1ccc2ccccc2c1N=Nc1ccccc1`, 96% (active).
For `Clc1ccc(C(c2ccc(Cl)cc2)c2cncnc2)cc1`, the growth inhibition is 98% (active).
As to `OC(C(=Nc1ccccc1)c1ccccc1)c1ccccc1` (stereo not drawn), the growth inhibition is 98% (active).

The test is the same for the next values; noted with them: S. cerevisiae cln2 rad14 strain, at 50.0 µM, active compounds read high.
In the case of `COc1ccc(N=N/N=c2\sc3cc(Cl)ccc3n2C)cc1`, the growth inhibition is 30.4%.
For the compound `O=c1ccc2nc3ccccc3ccc-2c1`, the growth inhibition was 20.6%.
Still for that read-out and setting: the value for `CC(=O)Nc1ccc(O)c(=O)cc1` was 20.9%.
Consider `CC(=O)Oc1c([N+](=O)[O-])cc(-c2ccccc2)cc1[N+](=O)[O-]`, for which the growth inhibition is 47.5%.
As for `Cc1cc(O)c(C)c(C)c1N=Nc1ccccc1`, the growth inhibition is 16.8%.
The same measure, in the same setting: under `CCCCCCCC/C=C\CCCCCCCC(=O)O` (tested in a mixture with another compound) stands -53.9%.
For `O=S(=O)(Nc1ccc(Cl)cc1)c1ccccc1`, the growth inhibition is 20.9%.
Still for that read-out and setting: under `COC(=O)[C@@]12OC[C@]34[C@H]([C@@H](O)[C@@H]1O)[C@@]1(C)CC(=O)C(O)=C(C)[C@@H]1C[C@H]3OC(=O)[C@H](OC(=O)C(Cc1ccccc1)NC(=O)OC(C)(C)C)[C@@H]24` (stereo partly drawn) stands 85.9% (active); under `CSC(=S)n1nc(-c2cccs2)c(N=Nc2ccc(Cl)cc2)c1C(F)(F)F`, 65.4%; under `CCN1C2=NCCN2S(=O)(=O)c2ccccc21`, -20.6%.
Regarding `CCCc1cc(-c2ccc(O)c(CCC)c2)ccc1O`, the growth inhibition was 99.3% (active).
On to `O=[N+]([O-])c1ccc(-c2cccc(Cl)c2)c([N+](=O)[O-])c1`, for which the growth inhibition is 91% (active).
Turning to `COC(=O)Oc1nn(C(=O)OC)c(=O)c2ccccc12`, the growth inhibition was 99.6% (active).
Take `Cc1n(CC(C)C)c2c([n+]1CC(=O)c1ccc([N+](=O)[O-])cc1)C(=O)c1ccccc1C2=O`: the growth inhibition was 89.8% (active).
As for `O=C(c1ccccc1)C1C(c2ccccc2)OP(c2ccccc2)(c2ccccc2)(c2ccccc2)C1c1ccccc1` (stereo not drawn), the growth inhibition was 99.5% (active).
`Cc1nc2c(cnn2-c2ccccc2)c(=O)o1`: the growth inhibition is -31.2%.
Regarding `CCOC(=O)C(=O)Nc1nc2c(s1)C(=O)c1ccccc1C2=O`, the growth inhibition was 90% (active).
In the case of `O=C(CCl)OCC(=O)c1ccc(-c2ccccc2)cc1`, the growth inhibition was 10.2%.
On the same count and under the same terms, under `ICCCCCCCCCC[n+]1ccc2ccccc2c1` stands 85.4% (active); under `CCC(C)OC(=O)Nc1cccc(Cl)c1` (stereo not drawn), 14.8%; under `COc1ccccc1CN1CCCN(Cc2ccccc2OC)C1c1ccccc1F`, 36.6%.
The same measure, in the same setting: under `ON=C(CC(O)(C(F)(F)Cl)C(F)(F)Cl)CC(O)(C(F)(F)Cl)C(F)(F)Cl` stands 99.5% (active).
Take `COC(=O)Cn1/c(=N\N=C(/C)c2ccc(C)cc2)sc2ccccc21`: the growth inhibition is 15.3%.
Turning to `CCN(CC)CCOc1ccc(NC(=S)Nc2ccc(OCC(C)C)cc2)cc1`, the growth inhibition was 83.9% (active).
Still for that read-out and setting: the value for `CCCCCCCCCCNC(=O)CBr` was 18.9%.
As to `CN(C)c1ccc(N=Nc2ccc(/C=C3\CCOC3=O)cc2)cc1`, the growth inhibition was 37.2%.
As for `CCc1cccc(CC)c1NC(=O)C1=C(C)NC(C)=C(C(=O)Nc2c(CC)cccc2CC)C1c1ccc2c(c1)OCO2`, the growth inhibition was 91.3% (active).
Turning to `Nc1cc2[nH]c(=O)c3cc(Cl)ccc3c2cc1Cl`, the growth inhibition is -24.2%.
On to `COc1ccc(OC(C)=O)c2c1CCC=CC2=O`, for which the growth inhibition is 57%.
Consider `COc1ccc(-c2n[nH]c(C(F)(F)F)c2N=NN(C)C)cc1OC`, for which the growth inhibition is 99.4% (active).
Regarding `CCC(=NCCCCCCN=C(CC)c1cc(C)cc([N+](=O)[O-])c1O)c1cc(C)cc([N+](=O)[O-])c1O.[Fe]`, the growth inhibition is 70.5% (active).
As to `COc1ccc(CN2CCCN(Cc3ccc(OC)cc3)C2Cc2cc(Cl)ccc2OC)cc1`, the growth inhibition was 33.4%.
In the case of `Cc1cc(Cc2ccc(Cl)cc2)ccc1O`, the growth inhibition is 51.9%.
The same measure, in the same setting: the value for `CNCCN[C@@H]1c2cc3c(cc2[C@@H](c2cc(OC)c(O)c(OC)c2)[C@H]2C(=O)OC[C@@H]21)OCO3` was 82.4% (active); that for `Cc1cc(NC(=S)SC(C)C)ccc1Br` was 98.9% (active).
Consider `CC1CC2(C)ON=C(c3ccccc3)N2c2ccccc2S1` (stereo not drawn), for which the growth inhibition is 87% (active).
On the same count and under the same terms, the value for `O=C(Cc1ccccc1)OC(C(=O)c1ccccc1)c1ccccc1` (stereo not drawn) was -12.3%; that for `Nc1ccc2ccccc2c1N=Nc1ccccc1` was 96.6% (active).
`Clc1ccc(C(c2ccc(Cl)cc2)c2cncnc2)cc1`: the growth inhibition is 89.2% (active).
On to `OC(C(=Nc1ccccc1)c1ccccc1)c1ccccc1` (stereo not drawn), for which the growth inhibition is 98.8% (active).
